Compound activity (PubChem BioAssay)
Shown are actives, neighbours in structure and some others; about 4.8% of the full set was active somewhere.
Casp7 inh = qHTS Assay for Allosteric/Competitive Inhibitors of Caspase-7; P55210; Potency, µM (highest dose often 57.5 µM), inactives show at the top dose activity change, negative = inhibition, usual class: inhibitors; recombinant caspase-7, Ac-DEVD-AFC fluorescence rate; 0.02% of 75,000 active; active = well fitted inhibition curve with a large enough effect in the main read-out, with a control signal flat, not every such curve was filed as active; inconclusive = small, poorly fitted or top-dose-only effect, or a change in a side signal; also: % of control where 0% means no effect
TSHR agonist = qHTS Assay for Agonists of the Thyroid Stimulating Hormone Receptor; Potency, µM (doses to about 57.1 µM), inactives show at the top dose activation, actives largely listed as activators; AID 926, 2007; 0.48% of 73,000 active; HEK293-CNG-TSHR cells (CNG channel as cAMP sensor), membrane potential dye, cAMP; active = well fitted activation curve with a large enough effect in the main read-out, with a control signal flat, not every such curve was filed as active; inconclusive = small, poorly fitted or top-dose-only effect, or a change in a side signal; inactive = no such curve, though single readings can be large or run the other way; % of control where 0% means no effect;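 also: the control signal comes from parental cells without the receptor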
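cAMP rise detected as CNG-channel membrane depolarization by fluorescent dye (emission 590 nm), 30 min after compound, following 60 min dye loading containing 100 uM RO 20-1724 at room temperature. Cells: TSHR/CNG HEK 293, with parental CNG HEK 293 as control.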
Casp1 inh = qHTS Assay for Allosteric/Competitive Inhibitors of Caspase-1; Caspase-1 enzyme, Ac-WEHD-AFC fluorogenic rate; Potency, µM (top dose mostly 57.5 µM), for inactives: top-dose activity change, negative = inhibition, actives largely listed as inhibitors; 0.03% of 75,000 active; AID 900, 2007;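 also: plate controls were vehicle for no effect and no substrate for full effect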
HEK293 cAMP cs = qHTS Assay for Agonists of the Thyroid Stimulating Hormone Receptor: Activators of Intracellular cAMP Concentrations in Parental HEK 293. parental HEK293 CNG cAMP sensor, membrane potential fluorescence. Potency, µM (doses to about 57.1 µM), inactives show top-dose activation, actives largely listed as activators. 2.5% of 73,000 active. AID 938, 2007; also: % of control where 0% means no effect; nearly all actives have a fitted effect of over 55% in size
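Parental HEK 293 cells stably expressing a modified CNG channel (no TSHR) report cAMP rise as membrane depolarization. Membrane potential dye with 100 uM RO 20-1724 was loaded for 60 min at room temperature, then compound added for 30 min; fluorescence read at 590 nm.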
ALOX15 inhib = qHTS Assay for Inhibitors of 15-hLO (15-human lipoxygenase). Polyunsaturated fatty acid lipoxygenase ALOX15 (Homo sapiens), P16050. purified 15hLO-1, xylenol orange hydroperoxide absorbance. Potency, µM (titrated, usually from 57.1 µM), inactives show at the highest dose activity change, negative = inhibition, most hits filed as inhibitors. 1.4% of 74,000 active. AID 887, 2007; also: % is scaled to controls: 0 for no effect and ±100 for the full control effect; nearly all actives have a fitted effect of over 55% in size
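Purified human 15hLO-1 (40 nM final) in 25 mM Hepes pH 7.5, 0.01% Triton X-100 was preincubated with compound 15 min at room temperature, then reacted 6 min with 50 uM arachidonic acid; hydroperoxide detected by Fe-XO, 573/405 nm absorbance ratio.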
ERK AVP inh = qHTS Assay for Inhibitors of the ERK Signaling Pathway using a Homogeneous Screening Assay; HEK293-V1b, vasopressin-stimulated pERK AlphaScreen; Potency, µM (series often up to 57.5 µM), for inactives: top-dose activity, negative = inhibition, hits mostly inhibitors; 0.99% of 72,000 active; also: % is scaled to controls: 0 for no effect and ±100 for the full control effect; nearly all actives have a fitted effect of over 55% in size
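HEK293 cells stably expressing V1b receptor, preincubated 30 min at 37 °C with compound, then stimulated 5 min with 25 nM vasopressin. Phospho-ERK by AlphaScreen SureFire after 5 h RT; normalized to DMSO and vasopressin; AC50 by Hill fit.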
Numbers without * were called inactive; [ ] = remark or other dose. Unless noted, calls follow the shape of the dose curve; as a rule, active = well fitted curve in the direction sought with a large enough effect; inconclusive = small, poorly fitted or top-dose-only effect, or another doubt; inactive = no such curve, though single readings can be large; an effect the other way counts as inactive or inconclusive. Potency is read from the fitted curve at half-maximal effect.

`COc1ccc(C(C(=O)NC2CCCCC2)N(CC2CCCO2)C(=O)CNC(=O)c2ccco2)cc1` (stereo not given) gave Casp7 inh -3%, TSHR agonist 9%, Casp1 inh 3%, HEK293 cAMP cs 6%, ALOX15 inhib 5% and ERK AVP inh -11%.
For Cc1nonc1NC(=O)CSc1nnc(-c2ccoc2C)n1CC(C)C the results were Casp7 inh 0%, TSHR agonist 26%, Casp1 inh 0%, HEK293 cAMP cs 13%, ALOX15 inhib -1% and ERK AVP inh -11%.
`COc1cccc(-c2cncnc2NC2CCNCC2)c1` gave Casp7 inh -13%, TSHR agonist 2%, Casp1 inh -9%, HEK293 cAMP cs 5%, ALOX15 inhib -22% and ERK AVP inh -1%.
Screening O=C1CC(N2CCN(C/C=C/c3ccccc3)CC2)C(=O)N1Cc1cccs1 (stereo not given) returned Casp7 inh 0%, TSHR agonist 23%, Casp1 inh 5%, HEK293 cAMP cs 17%, ALOX15 inhib -2% and ERK AVP inh -18%.
Screening COc1ccc(CNc2oc(COc3ccccc3)nc2C#N)cc1 returned Casp7 inh -7%, Casp1 inh -2%, HEK293 cAMP cs 6% and ALOX15 inhib -11%.
For CCn1c(=O)cc(SCC(=O)N2CCN(c3ccccc3OC)CC2)c2ccccc21 the results were Casp7 inh 0%, TSHR agonist 11%, Casp1 inh -3%, HEK293 cAMP cs 14%, ALOX15 inhib inconclusive and ERK AVP inh 25µM*.
CCC(C)C(=O)Nc1cc(C(=O)OC)cc(C(=O)OC)c1 (stereo not given) was read as Casp7 inh -1%, TSHR agonist 4%, Casp1 inh -1%, HEK293 cAMP cs -8%, ALOX15 inhib -6% and ERK AVP inh 3%.
COCCNc1ccnc(-c2ccccc2C)n1 was read as Casp7 inh -16%, TSHR agonist 10%, Casp1 inh -3%, HEK293 cAMP cs 13%, ALOX15 inhib 13µM* and ERK AVP inh 3%.
c1ccc(CNc2nc(-c3ccc4c(c3)OCO4)nc3ccccc23)cc1 was read as Casp7 inh -8%, TSHR agonist 14%, Casp1 inh -8%, HEK293 cAMP cs 8%, ALOX15 inhib -12% and ERK AVP inh 20µM*.
Screening COc1ccc(-c2csc(N3CCN(C(=O)c4ccco4)CC3)n2)cc1 returned Casp7 inh -5%, TSHR agonist 6%, Casp1 inh -5%, HEK293 cAMP cs 4%, ALOX15 inhib inconclusive and ERK AVP inh 10µM*.
`CCOC(=O)CCC(NC(=O)c1ccc(NCN2C(=O)CCC2=O)cc1)C(=O)OCC` (stereo not given) gave Casp7 inh 0%, TSHR agonist 2%, Casp1 inh 0%, HEK293 cAMP cs -1%, ALOX15 inhib 10% and ERK AVP inh -2%.
For O=C(OCC(=O)N1CCN(C(=O)c2ccco2)CC1)c1ccccc1OCc1ccc(Cl)cc1 the results were Casp7 inh -3%, TSHR agonist inconclusive, Casp1 inh -2%, HEK293 cAMP cs 25µM*, ALOX15 inhib -6% and ERK AVP inh inconclusive.
CCOc1ccc(-n2c(SCc3nc(-c4cccs4)no3)nnc2-c2ccncc2)cc1 was read as Casp7 inh -3%, TSHR agonist inconclusive, Casp1 inh -2%, HEK293 cAMP cs 3.2µM*, ALOX15 inhib -13% and ERK AVP inh -29%.
`COc1cccc(Nc2ncc3ncc(=O)n(Cc4cccs4)c3n2)c1` gave Casp7 inh inconclusive, TSHR agonist inconclusive, HEK293 cAMP cs 16µM*, ALOX15 inhib -16% and ERK AVP inh -23%.
c1csc(-c2csc3nc(CN4CCOCC4)nc(NCc4ccc5c(c4)OCO5)c23)c1 was read as Casp7 inh -6%, TSHR agonist inconclusive, Casp1 inh -5%, HEK293 cAMP cs 13µM*, ALOX15 inhib -28% and ERK AVP inh 13%.
Screening Cn1c(=O)c2c(nc(CN3CCc4ccccc4C3)n2CCc2ccccc2)n(C)c1=O returned Casp7 inh -1%, TSHR agonist inconclusive, Casp1 inh 2%, HEK293 cAMP cs 5µM*, ALOX15 inhib -7% and ERK AVP inh 3%.
For CCOc1ccc(NC(=O)c2oc3ccccc3c2NC(=O)C2CC2)cc1 the results were Casp7 inh -3%, TSHR agonist 7%, Casp1 inh -6%, HEK293 cAMP cs 27%, ALOX15 inhib -3% and ERK AVP inh 10%.
COc1ccc(-c2coc3cc(O)ccc3c2=O)c(O)c1O was read as Casp7 inh -14%, Casp1 inh 0%, ALOX15 inhib 13µM* and ERK AVP inh -4%.
Screening CC(=O)NCc1nc2ccccc2n1Cc1ccccc1C returned Casp7 inh 0%, TSHR agonist 2%, Casp1 inh -3%, HEK293 cAMP cs 5% and ALOX15 inhib -3%.
`CN1C(=O)Cn2c1nc1ccccc12` gave Casp7 inh 2%, TSHR agonist inconclusive, Casp1 inh -1%, HEK293 cAMP cs 20µM*, ALOX15 inhib -3% and ERK AVP inh -4%.
For CN(CC(=O)NCc1cccc(F)c1)C(=O)c1ccco1 the results were Casp7 inh 1%, TSHR agonist -2%, Casp1 inh 0%, HEK293 cAMP cs 6%, ALOX15 inhib 8% and ERK AVP inh 7%.
c1ncc(-c2ccc3c(c2)OCO3)c(NCCc2cnc[nH]2)n1 was read as Casp7 inh -1%, TSHR agonist 1%, Casp1 inh -1%, HEK293 cAMP cs 8%, ALOX15 inhib 10% and ERK AVP inh 3%.
`CC(C)(C)NC[C@H](O)COc1cccc2c1CCC(=O)N2` gave Casp7 inh 0%[25.7 µM], TSHR agonist -12%[25.6 µM], Casp1 inh -2%[25.7 µM], HEK293 cAMP cs -1%[25.6 µM], ALOX15 inhib 19%[25.6 µM] and ERK AVP inh -1%[25.7 µM].
`CC(C)NC(=O)N1CC[C@@]2(CCCN(S(C)(=O)=O)C2)C1` gave Casp7 inh 1%, TSHR agonist inconclusive, Casp1 inh -1%, HEK293 cAMP cs inconclusive, ALOX15 inhib 7% and ERK AVP inh -6%.
For COC(=O)[C@@]1(Cc2ccc(F)cc2)[C@H]2c3cc(C(=O)N4CCCC4)n(CCc4c[nH]c5ccc(OC)cc45)c3C[C@H]2CN1C(=O)c1ccccc1 the results were Casp7 inh -5%, TSHR agonist 1%, Casp1 inh -3%, HEK293 cAMP cs 26% and ERK AVP inh -4%.
Screening O=C(NCCc1ccccc1)C1CCCN(S(=O)(=O)c2cccs2)C1 (stereo not given) returned Casp7 inh -1%, TSHR agonist 0%, Casp1 inh -3%, HEK293 cAMP cs 16%, ALOX15 inhib -7% and ERK AVP inh -9%.
